Source: PubChem BioAssay
DRD3 antagonist: qHTS of D3 Dopamine Receptor Antagonist: qHTS; D(3) dopamine receptor (Homo sapiens), P35462; D3R cells, DiscoveRx beta-arrestin luminescence, antagonist mode; hits give low values; max response, negative = inhibition, %; 360,000 tested, 2.5% active; AID 652054, 2013; in the data active means max response below about -50%; inconclusive means no clear call, values can overlap the other calls
Target sequence (P35462 whole entry, looked up): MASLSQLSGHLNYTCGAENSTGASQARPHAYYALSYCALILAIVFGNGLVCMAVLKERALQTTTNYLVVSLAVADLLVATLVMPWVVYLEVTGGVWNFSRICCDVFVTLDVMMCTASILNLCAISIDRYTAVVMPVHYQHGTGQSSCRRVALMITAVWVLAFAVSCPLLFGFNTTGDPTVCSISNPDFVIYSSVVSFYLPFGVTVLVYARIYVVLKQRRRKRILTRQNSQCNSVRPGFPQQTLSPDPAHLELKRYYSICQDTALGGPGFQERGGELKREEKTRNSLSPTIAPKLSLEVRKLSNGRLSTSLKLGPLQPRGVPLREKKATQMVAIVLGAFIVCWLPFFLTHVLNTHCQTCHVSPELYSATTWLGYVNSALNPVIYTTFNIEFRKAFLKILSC
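Cells expressing the human receptor were seeded at 1500 cells/well, incubated overnight at 37 degrees C in 5% CO2, then exposed to library compounds with dopamine controls for 90 minutes at 37 degrees C before luminescent detection.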
D3 ag: qHTS of D3 Dopamine Receptor Agonist: qHTS | max activation, % | 410,000 tested, 0.58% active | AID 652048, 2013 | D3R DiscoveRx beta-arrestin cells, luminescence, 90 min; in the data active means max activation above about 30%
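Agonist-mode cell screen: cells plated at 1500/well and incubated overnight at 37 °C, then exposed to library compounds for 90 min at 37 °C. Detection reagent was added for 30–60 min at room temperature, and luminescence was read.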
D1 antagonist: Antagonist of Human D 1 Dopamine Receptor: qHTS; 360,000 tested, 3.2% active; HEK293 TREx D1 cells, calcium flux, dopamine EC80; hits give low values; D(1A) dopamine receptor (Homo sapiens), P21728; AID 504652, 2011; activity change, negative = inhibition, % at 10 µM; in the data active means activity change below about -30%
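Allosteric or orthosteric antagonism assessed as attenuation of the calcium response to EC80 dopamine, added 180 s after compound, in induced HEK293 Trex D1 cells loaded with no-wash calcium dye.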
D1 ag: Allosteric Agonists of the Human D1 Dopamine Receptor: qHTS; D(1A) dopamine receptor (Homo sapiens), P21728; HEK293 T-REx D1 cells, calcium flux, agonist mode; activation, % at 2 µM; 360,000 tested, 1% active; in the data active means activation above about 30%
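Tetracycline-induced HEK293 TREx D1 cells, force-coupled to calcium signalling, were dye-loaded with a no-wash calcium kit. Compound was pin-added after a 10 s baseline. Fluorescence was read kinetically at 1 cycle/s for 180 s, with calcium rises flagged as agonism.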
D1 potentiator: Potentiators of Human D1 Dopamine Receptor: qHTS; D(1A) dopamine receptor (Homo sapiens), P21728; HEK293 TREx D1 cells, calcium flux, dopamine EC20 potentiation; potentiation, % at 10 µM; 360,000 tested, 0.036% active; in the data active means potentiation above about 30%
Of the large screens only hits and unclear results are named; the others gave an inactive call. An excerpt weighted towards active compounds, which were near 6% of everything screened.

CN1C=CC(C(C(N)=O)c2ccccc2)c2ccccc21 (stereo not given)	none (no result: D1 antagonist, D1 ag, D1 potentiator)
O=[N+]([O-])c1ccc(/C=N/n2c(-c3cccnc3)n[nH]c2=S)cc1	DRD3 antagonist -56
CCOc1ccc(NC(=O)CCNC(=O)Cn2cnc3ccccc3c2=O)cc1	none
CC(C)c1cccc(OCCCCN(C)C)c1	DRD3 antagonist -58
O=C(Nc1cccc(C(=O)N2CCCc3ccccc32)c1)c1ccccc1	D1 antagonist -37
O=C(CSc1nc2ccccc2s1)N1c2ccccc2Sc2ccc(C(F)(F)F)cc21	none
N=c1n(Cc2ccccc2)c2ccccc2n1CC(O)COc1ccccc1 (stereo not given)	D1 antagonist -31
CCc1ccc(NC(=O)c2cc(CN3CCOCC3)on2)cc1	none (no result: DRD3 antagonist)
O=C1Nc2c(ccc(Cl)c2Cl)C(=O)C1(F)c1ccccc1 (stereo not given)	none
Cc1cc(C)cc(CC(=O)N2CCC2(C)C(=O)NS(=O)(=O)c2ccc(Br)cc2)c1 (stereo not given)	none (no result: D1 antagonist, D1 ag, D1 potentiator)
N#Cc1ccc(S(=O)(=O)N2CCN(S(=O)(=O)c3ccc4c(c3)OCCO4)CC2)cc1	none (no result: DRD3 antagonist, D3 ag)
COc1cccc(C(=O)NC2CC3CCCC(C2)N3Cc2ccc(F)cc2)c1 (stereo not given)	DRD3 antagonist -107 (no result: D1 antagonist, D1 ag, D1 potentiator)
COc1cc(NC(=O)c2cc3c(=O)n(Cc4cccs4)ccc3nc2C)cc(OC)c1OC	none (no result: DRD3 antagonist)
CCCCNCc1cc2ccccc2o1	DRD3 antagonist -51
Cn1nnnc1SCC(=O)Nc1ccc(Oc2ccc(Cl)cc2)cc1	D1 antagonist -30
CCCc1ccc(OCC(O)CN2CCN(c3ccccn3)CC2)cc1 (stereo not given)	D3 ag 62
Cc1cc(C)cc(OCC(=O)Nc2nonc2-c2ccc(Br)cc2)c1	none (no result: DRD3 antagonist)
Cc1cc(C)nc(/N=C(\N)Nc2ccc(S(=O)(=O)O)cc2)n1	none
O=C(Nc1ccc([N+](=O)[O-])cc1)Nc1ccc(OC(F)F)c(Cl)c1	D1 antagonist -49.4
O=C(NCc1cccs1)C1CC(c2ccc(Cl)cc2)=NO1 (stereo not given)	D1 antagonist -33
COc1cc(Nc2nc(SCc3cccc(Cl)c3)nc3ccccc23)cc(OC)c1	none (no result: DRD3 antagonist)
CCCCCNC(=O)c1cc(S(=O)(=O)N2CCCCC2)ccc1F	D1 antagonist -62
Cc1ccc(C(=O)c2cn(Cc3ccccc3)c3nc(C)ccc3c2=O)cc1	none (no result: DRD3 antagonist)
O=C(c1ccco1)N1N=C(C2CCCCC2)CC1(O)C(F)(F)F (stereo not given)	D1 antagonist -38
COc1cc(O)c(C(=O)/C=C/c2ccccc2)c(OC)c1	D1 antagonist -56
CCn1c(-c2ccsc2)nc2c1c(=O)[nH]c(=O)n2Cc1ccccc1	D1 antagonist -52
CCC(c1nc2ccccc2[nH]1)n1c(-c2ccnc(Cl)c2)nc2ccccc21 (stereo not given)	DRD3 antagonist -75 (no result: D1 antagonist, D1 ag, D1 potentiator)
CN(C)c1ccc(C(=O)/C=C/c2cccnc2)cc1	none
O=C(O)c1ccc(CSc2nc(-c3ccc(Cl)cc3)cc(C(F)(F)F)n2)cc1	D1 ag 37
CC1CCN(S(=O)(=O)c2cc(C(=O)NCc3ccccc3)n(C)c2)CC1	none (no result: DRD3 antagonist)
CCOC(=O)C1C(=O)CC(C)(O)C(C(=O)OCC)C1c1ccc(Br)cc1 (stereo not given)	D1 antagonist -30
N/C(Cc1ccc(Cl)cc1)=N\OC(=O)c1ccccc1	none
CC(C)Oc1ccc(F)cc1-c1cc(C(=O)NC2CCCCC2)[nH]n1	none (no result: D1 antagonist, D1 ag, D1 potentiator)
CCC(C)(C)c1ccc(OCCCC[n+]2cccc(C)c2C)c(C(C)(C)CC)c1	D1 ag 146
C(=C\c1ccccc1)/CN1CCN(C(c2cccs2)c2nnnn2C2CCCC2)CC1 (stereo not given)	DRD3 antagonist -86 (no result: D1 antagonist, D1 ag, D1 potentiator)
NC(=O)c1cccc(-c2coc3c(C(=O)NC4CCCCC4)cccc23)c1	none (no result: D1 antagonist, D1 ag, D1 potentiator)
CCOc1ccc(CCNC(=O)c2c(C)oc3ncn(CC(C)C)c(=O)c23)cc1	none (no result: DRD3 antagonist)
O=C(/C=C/c1cccs1)N1CCCC1	none
